{"source": "paper PMC6212790", "about": "“How bacterial xenogeneic silencer rok distinguishes foreign from self DNA in its resident genome”", "note": "Whole data set: some 33,000 sequences, median “e-score” near -0.038, cut for the highest 2% near 0.33. The sample holds the highest values, similar sequences and a random draw of the others, so the mix is not that of the screen.", "data": [{"target": "T1, GST-Rok-C97-191 (Bacillus subtilis subsp. subtilis str. …, UniProt O34857 97-191)", "T1 sequence": "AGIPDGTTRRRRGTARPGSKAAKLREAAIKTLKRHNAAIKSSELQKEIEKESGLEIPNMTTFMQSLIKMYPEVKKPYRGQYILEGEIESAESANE", "experiment": "protein binding microarray; Rok is a gene silencer of Bacillus subtilis; high values mean tight binding", "conditions": "protein: recombinant; tags: GST (pTH5325, pDEST15-Magic modified); dsDNA, one strand shown", "method_in_brief": "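Every oligonucleotide joins a 25-mer constant primer to a 35-mer variable part drawn from a de Bruijn sequence of order 10, so each non-palindromic 8-mer appears at least 32 times and each palindromic 8-mer 16 times. The preference for every 8-mer is reported as a unitless, rank-based enrichment score (E-score). This score spans 0.5 for the most favored 8-mer to −0.5 for the most disfavored.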", "units": {"binding signal": "E-score"}, "values": [{"sequence": "AACTAGGG", "binding signal": -0.0014}, {"sequence": "CATAGTAA", "binding signal": 0.272}, {"sequence": "GCAGTTTA", "binding signal": 0.113}, {"sequence": "AGATATAC", "binding signal": 0.221}, {"sequence": "GGAACTAC", "binding signal": 0.254}, {"sequence": "CATTCGAA", "binding signal": 0.101}, {"sequence": "GCAATTAC", "binding signal": 0.13}, {"sequence": "TCGTTTAA", "binding signal": 0.00225}, {"sequence": "ATGTACAG", "binding signal": 0.317}, {"sequence": "AGTCCATC", "binding signal": -0.159}, {"sequence": "TACCCATA", "binding signal": 0.234}, {"sequence": "CAAAGTAC", "binding signal": -0.0306}, {"sequence": "ATATACCG", "binding signal": 0.384}, {"sequence": "GCGCCGGA", "binding signal": -0.0972}, {"sequence": "GTTAACTA", "binding signal": 0.376}, {"sequence": "AGTAGCTG", "binding signal": 0.233}, {"sequence": "ATTACAGC", "binding signal": 0.215}, {"sequence": "TGTAGTAA", "binding signal": 0.286}, {"sequence": "AAACATTC", "binding signal": 0.0952}, {"sequence": "ATCTAGTC", "binding signal": 0.287}, {"sequence": "CAAGCCTG", "binding signal": -0.132}, {"sequence": "CAAATTTA", "binding signal": 0.31}, {"sequence": "AAGTAAAA", "binding signal": 0.335}, {"sequence": "ACACTAGA", "binding signal": 0.179}, {"sequence": "CAGTAAAA", "binding signal": 0.188}, {"sequence": "AAATACAC", "binding signal": 0.25}, {"sequence": "AATATGTG", "binding signal": 0.199}, {"sequence": "ATATACAT", "binding signal": 0.288}, {"sequence": "CTTACGGC", "binding signal": -0.196}, {"sequence": "TAGTCACA", "binding signal": 0.123}, {"sequence": "GTATTTAA", "binding signal": 0.273}, {"sequence": "GTATTATA", "binding signal": 0.388}, {"sequence": "GACTACTA", "binding signal": 0.373}, {"sequence": "ATAATTTG", "binding signal": 0.344}, {"sequence": "AGTAGTAC", "binding signal": 0.356}, {"sequence": "CCTATATC", "binding signal": 0.0424}, {"sequence": "CCTAATCC", "binding signal": 0.0562}, {"sequence": "ACCGCCGA", "binding signal": -0.0492}, {"sequence": "GGTAACTA", "binding signal": 0.336}, {"sequence": "AATAACCG", "binding signal": 0.184}, {"sequence": "CATATGTA", "binding signal": 0.36}, {"sequence": "ATAGAAAC", "binding signal": 0.326}, {"sequence": "AGAGAAGG", "binding signal": -0.195}, {"sequence": "AGTCAGTA", "binding signal": 0.149}, {"sequence": "ATCTCTAC", "binding signal": 0.118}, {"sequence": "CATGGAAC", "binding signal": -0.0493}, {"sequence": "TATTTAAA", "binding signal": 0.186}, {"sequence": "AAATCCCA", "binding signal": 0.123}, {"sequence": "AAGTACAC", "binding signal": 0.275}, {"sequence": "CATAGTGC", "binding signal": -0.076}, {"sequence": "ACTAATTG", "binding signal": 0.189}, {"sequence": "TATATCGA", "binding signal": 0.314}, {"sequence": "GACTTCTA", "binding signal": 0.111}, {"sequence": "AGATAGAA", "binding signal": 0.308}, {"sequence": "CGTATCAA", "binding signal": 0.0404}, {"sequence": "GCTAACTA", "binding signal": 0.324}, {"sequence": "ATAGATTC", "binding signal": 0.34}, {"sequence": "AAGACGGC", "binding signal": -0.186}, {"sequence": "TCATAGGA", "binding signal": 0.154}, {"sequence": "AAATGCCC", "binding signal": 0.00515}, {"sequence": "GAGTAATA", "binding signal": 0.182}, {"sequence": "CTTCTACA", "binding signal": 0.273}, {"sequence": "CAAAACAA", "binding signal": -0.0275}, {"sequence": "CCAGGCCG", "binding signal": -0.0324}, {"sequence": "TACTAATA", "binding signal": 0.298}, {"sequence": "CCTACCAC", "binding signal": 0.251}, {"sequence": "AGTAGAGA", "binding signal": 0.206}, {"sequence": "AGTCCTCC", "binding signal": -0.0852}, {"sequence": "AAAAAACA", "binding signal": 0.19}, {"sequence": "GATAGTCA", "binding signal": 0.000914}, {"sequence": "TTATCCAA", "binding signal": 0.108}, {"sequence": "ATTAATTC", "binding signal": 0.147}, {"sequence": "ACCGCAAG", "binding signal": -0.109}, {"sequence": "TTCAACAA", "binding signal": 0.0826}, {"sequence": "ATGCATAC", "binding signal": 0.0643}, {"sequence": "ATACAAAG", "binding signal": 0.17}, {"sequence": "GGCTATAC", "binding signal": -0.00424}, {"sequence": "CTGTATAA", "binding signal": 0.215}, {"sequence": "CATGTAGA", "binding signal": 0.327}, {"sequence": "AAGTACTT", "binding signal": 0.325}, {"sequence": "ATATAGAG", "binding signal": 0.165}, {"sequence": "GATATCGA", "binding signal": 0.223}, {"sequence": "ATACTGTA", "binding signal": 0.334}, {"sequence": "GATGAAGC", "binding signal": 0.0229}, {"sequence": "ATCTACGG", "binding signal": 0.0258}, {"sequence": "CCTGTCAG", "binding signal": -0.131}, {"sequence": "ATTACGCC", "binding signal": -0.0244}, {"sequence": "CAAAAGAG", "binding signal": -0.195}, {"sequence": "ATGCGCGG", "binding signal": -0.168}, {"sequence": "ATTAACTC", "binding signal": 0.124}, {"sequence": "AAATTATT", "binding signal": 0.296}, {"sequence": "AAAGTTAA", "binding signal": -0.0842}, {"sequence": "ATTATATA", "binding signal": 0.446}, {"sequence": "ACGGTTAT", "binding signal": 0.165}, {"sequence": "CGTAAATA", "binding signal": 0.254}, {"sequence": "CTGACAAG", "binding signal": -0.143}, {"sequence": "ACCATTGG", "binding signal": -0.182}, {"sequence": "ACTTTCTC", "binding signal": 0.0481}, {"sequence": "CTCACATC", "binding signal": -0.132}, {"sequence": "ACATTGCA", "binding signal": 0.0494}, {"sequence": "CTGGCGAC", "binding signal": -0.196}, {"sequence": "ACTCTTTA", "binding signal": 0.0447}, {"sequence": "CACAACTA", "binding signal": 0.199}, {"sequence": "AAAAGTAC", "binding signal": 0.279}, {"sequence": "GTTAATGA", "binding signal": 0.082}, {"sequence": "ACCACAGA", "binding signal": 0.0469}, {"sequence": "GCGGTTAA", "binding signal": 0.123}, {"sequence": "AATATAAT", "binding signal": 0.23}, {"sequence": "ACCGCTAA", "binding signal": 0.13}, {"sequence": "AACTAACA", "binding signal": 0.126}, {"sequence": "TATATAAA", "binding signal": 0.394}, {"sequence": "GAAATGTC", "binding signal": 0.165}, {"sequence": "AATAGTAG", "binding signal": 0.475}, {"sequence": "AAATACTA", "binding signal": 0.434}, {"sequence": "GAATTTAA", "binding signal": 0.124}, {"sequence": "ACGGGGAA", "binding signal": 0.0307}, {"sequence": "ACTTTTGA", "binding signal": 0.0573}, {"sequence": "ACAGTAGA", "binding signal": 0.364}, {"sequence": "AATCGTGA", "binding signal": -0.118}, {"sequence": "AATATCTG", "binding signal": 0.2}, {"sequence": "GTAGTACA", "binding signal": 0.272}, {"sequence": "GTTAATTA", "binding signal": 0.19}, {"sequence": "GCTACTCA", "binding signal": 0.0267}, {"sequence": "GTATCGTA", "binding signal": 0.268}, {"sequence": "GTAGTTAA", "binding signal": 0.405}, {"sequence": "AAACTATC", "binding signal": 0.36}, {"sequence": "ACCTACCG", "binding signal": 0.148}, {"sequence": "AGAAATAG", "binding signal": 0.326}, {"sequence": "CGATAGTC", "binding signal": -0.0434}, {"sequence": "GGACGGAA", "binding signal": -0.113}, {"sequence": "CAACCTAC", "binding signal": 0.263}, {"sequence": "AATTACTA", "binding signal": 0.43}, {"sequence": "GAGGCTGA", "binding signal": -0.165}, {"sequence": "AAATAGTT", "binding signal": 0.406}, {"sequence": "AAGTACTA", "binding signal": 0.385}, {"sequence": "CGTACTTA", "binding signal": 0.23}, {"sequence": "ATGATGGG", "binding signal": -0.0998}, {"sequence": "AAATACAT", "binding signal": 0.359}, {"sequence": "TGAGGTAA", "binding signal": 0.126}, {"sequence": "CGATAAGC", "binding signal": 0.0146}, {"sequence": "ACGTTCGG", "binding signal": 0.0487}, {"sequence": "CTAGATCA", "binding signal": 0.199}, {"sequence": "CGCGCTAA", "binding signal": 0.329}, {"sequence": "CACAAGAA", "binding signal": -0.0545}, {"sequence": "GGTTCAAC", "binding signal": -0.0853}, {"sequence": "CAAACTAA", "binding signal": 0.374}, {"sequence": "AGCTACAT", "binding signal": 0.368}, {"sequence": "ATGAAAGC", "binding signal": -0.0998}, {"sequence": "CGGTAGTA", "binding signal": 0.391}, {"sequence": "AGAATGCA", "binding signal": 0.038}, {"sequence": "TCGAGGCA", "binding signal": 0.00484}, {"sequence": "GATCCAAC", "binding signal": -0.164}, {"sequence": "AGATATAT", "binding signal": 0.421}, {"sequence": "CCGTTTAA", "binding signal": -0.0736}, {"sequence": "CGTAATAG", "binding signal": 0.247}, {"sequence": "ATAGTAGG", "binding signal": 0.329}, {"sequence": "ACCCGCAA", "binding signal": -0.0817}, {"sequence": "AACAGTAA", "binding signal": 0.285}, {"sequence": "AGTTTCCG", "binding signal": 0.112}, {"sequence": "CCATCAGA", "binding signal": -0.0159}, {"sequence": "GAATCGGA", "binding signal": -0.078}, {"sequence": "TGGCGAAA", "binding signal": 0.0439}, {"sequence": "ACTGGGCT", "binding signal": -0.135}, {"sequence": "AGTAAAAT", "binding signal": 0.329}, {"sequence": "GGACTATA", "binding signal": 0.0884}, {"sequence": "ATAGATAC", "binding signal": 0.357}, {"sequence": "AAACTAAG", "binding signal": 0.251}, {"sequence": "ATAGGTAG", "binding signal": 0.358}, {"sequence": "TCTAGTAA", "binding signal": 0.265}, {"sequence": "ATAGTGTA", "binding signal": 0.346}, {"sequence": "CTAATAGA", "binding signal": 0.252}, {"sequence": "ATTCTACA", "binding signal": 0.382}, {"sequence": "CGAGTAAA", "binding signal": 0.128}, {"sequence": "AAACCTTC", "binding signal": 0.0022}, {"sequence": "TACATGTA", "binding signal": 0.417}]}]}
